Source: PubChem
Epigenetic derep = derepresses silenced GFP reporter in murine cells; murine LDR cells, GFP reporter derepression, 30 h; Potency, µM (series often up to 53.9 µM), for inactives: at the top dose GFP activation, most hits filed as activators; actives 0.2% (n = 280,000); AID 1865; active means well fitted activation curve with a large enough effect; inconclusive means small, poorly fitted or top-dose-only effect; further: potency means the concentration at half of the fitted maximal effect; % of control where 0% means no effect; nearly all actives have a fitted effect of over 60% in size
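Murine LDR cells carrying a silenced, genomically integrated CMV-driven GFP reporter were exposed to compound for 30 hours at 37 C. After PBS washes, GFP-positive cells (20–120 um objects) were counted by laser-scanning microplate cytometry.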
D1 antag = antagonists of human D1 dopamine receptor | P21728 | HEK293 TREx D1 cells, calcium flux, dopamine EC80; active compounds read low | activity change, negative = inhibition, % at 10 µM | actives 3.2% (n = 360,000) | AID 504652; in the data active means activity change below about -30%; further: on the % scale 0 is the no-effect control and ±100 the full control effect
Target sequence (P21728 whole entry, looked up): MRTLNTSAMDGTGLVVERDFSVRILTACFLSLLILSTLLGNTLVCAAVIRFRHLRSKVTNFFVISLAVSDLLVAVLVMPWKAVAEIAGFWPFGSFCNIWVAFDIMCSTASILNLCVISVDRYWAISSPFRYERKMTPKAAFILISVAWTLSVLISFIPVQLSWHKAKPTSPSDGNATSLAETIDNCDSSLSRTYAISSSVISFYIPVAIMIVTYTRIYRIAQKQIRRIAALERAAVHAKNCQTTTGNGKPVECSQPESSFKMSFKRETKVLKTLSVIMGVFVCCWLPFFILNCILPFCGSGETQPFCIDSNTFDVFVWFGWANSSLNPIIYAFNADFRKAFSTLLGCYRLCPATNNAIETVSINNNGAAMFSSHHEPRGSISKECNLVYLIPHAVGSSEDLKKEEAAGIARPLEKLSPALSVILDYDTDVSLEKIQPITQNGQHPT
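Cells carrying a force-coupled, tetracycline-inducible human D1 receptor report calcium flux. Each well gets a 10 s baseline, compound with 180 s monitoring, then an EC80 dopamine stimulus with a second 180 s kinetic read.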
D1 potentiator = human D1 dopamine receptor positive modulation; P21728; HEK293 TREx D1 cells, calcium flux, dopamine EC20 potentiation; potentiation, % at 10 µM; actives 0.036% (n = 360,000); AID 504651; in the data active means potentiation above about 30%; further: 0% is about no effect
D1 agonist = human D1 receptor agonism | activation, % at 2 µM | actives 1% (n = 360,000) | AID 504660 | HEK293 T-REx D1 cells, calcium flux, agonist mode | P21728; further: 0% is about no effect
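Inducible HEK293 T-REx D1 cells, force-coupled to calcium signalling, were plated at 4000 cells/well with tetracycline and held overnight at 30 C. After no-wash calcium dye loading, compound-evoked calcium rise over 180 s flagged agonists.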
TRHR ag = TRH receptor (human) agonism; P34981; TRHR cells, calcium flux fluo-8, FDSS agonist mode; activation, % at 2 µM; actives 0.18% (n = 360,000); further: 0% is about no effect
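TRHR-expressing cells, plated overnight in medium with 10% serum, were loaded with fluo-8 calcium dye at room temperature. After a 10 s baseline, library compound was pin-added and calcium release was recorded kinetically (ex 480/em 530) as agonist response.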
TRHR PAM = allosterically enhances the human TRH receptor. P34981. TRHR cells, fluo-8 calcium fluorescence, EC20 TRH enhancement. enhancement, % at 2 µM. actives 0.66% (n = 360,000). AID 493056; in the data active means enhancement above about 30%; further: 0% is about no effect
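TRHR-expressing cells loaded with fluo-8 calcium dye were read kinetically (ex 480/em 530) during compound addition, then stimulated with an EC20 of TRH (10 nM final). Enhancement of the Gq-mediated intracellular calcium response was scored.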
* marks the source's active call; other numbers are inactive results; ? = inconclusive; . = no result given; [ ] = dose if it differs, or a comment. The list is not random: actives were taken first. Their share in the collection is about 4.6%. Unless noted, no stated cut-off is given here; in the data, active means activation above about 30%; inactive means the rest.

SMILES	Epigenetic derep	D1 antag	D1 potentiator	D1 agonist	TRHR ag	TRHR PAM
O=S(=O)(c1cccc(NC(=S)N2CCN(c3ccc(F)cc3)CC2)c1)C(F)F	-1%	-35*	-14	6	0	5
CCOCc1c(C(=O)N2CCN(CC(=O)Nc3ccc(F)cc3)CC2)oc2ccccc12	.	-34*	-7	-1	-1	-20
COc1ccc(OC)c(NC(=O)c2c(NCc3ccc(C)o3)sc3c2CCC(C)C3)c1 (centres undefined)	1%	10	-5	1	0	0
O=S(=O)(c1ccc(Br)cc1)c1nc(-c2cccs2)oc1SCc1ccc(F)cc1	4%	3	0	9	1	1
Cc1[nH]n(C2=NCCS2)c(=O)c1N=Nc1cccc(C(F)(F)F)c1	?	5	-4	62*	7	-5
CC1=CC(C)(C)NC(=S)N1c1cc(C)cc(C)c1	1%	-51*	3	-3	0	0
Cc1cc2c(cc1S(=O)(=O)CCC(=O)N1CCN(c3ccccc3)CC1)OCC(=O)N2	0%	-11	-2	-1	0	3
Cc1ccc(CNC(=O)c2ccc3c(O)c(S(=O)(=O)c4ccc(Cl)cc4)c(=O)[nH]c3c2)cc1	0%	6	-6	1	0	7
O=C(CN1c2ccccc2Sc2ccccc21)NNC(=O)Nc1ccc(Cl)cc1	2%	-36*	-11	0	0	37*
COc1ccc(C(=O)NNC(=O)CN2CCC(n3nnc4cc(F)ccc43)CC2)cc1	-1%	-34*	3	1	0	2
O=C(CSc1nc2ccccc2o1)Nc1ccc(N2CCOCC2)cc1	-2%	-44*	-2	5	0	1
CCOC(=O)/C=c1\s/c(=C\c2sccc2C)c(=O)n1CC(=O)NCc1ccc(C)cc1	7.9µM*	-4	-2	5	0	1
CCN(CC)CCCNC(=O)c1cc(-c2ccc(Cl)c(Cl)c2)on1	0%	-8	-5	17	1	-1
COc1ccccc1N1CCN(Cc2cc(COC(C)C)c3cccnc3c2O)CC1	3.5µM*	-1	-3	0	-2	5
CC1CCN(C(=O)Cn2cc(C(=O)C3CC3)c3ccccc32)CC1	-1%	-9	-7	-2	0	16
CN(C)/C=C1\C=C2C(=O)c3ccccc3N2C1=O	7%	-62*	2	335*	249*	31*
O=C1NCCNC1(c1c[nH]c2ccccc12)C(F)(F)F (centres undefined)	-1%	9	2	4	0	4
CCCCNC(=O)c1sc(=S)n2c1[nH]c(=O)c1ccccc12	4%	-16	-8	30*	5	2
Cc1nn(-c2ccccc2)c2sc(C(=O)Nc3cccc(Br)c3)cc12	2%	7	-1	11	2	2
CCOC(=O)c1cc(-c2ccccc2)n(CCCC(=O)Nc2ccc(C)c(C)c2)c1C	-1%	-48*	-9	6	1	0
CCOc1ccccc1CNC(=O)c1ccc(NC(=O)N2CCSc3ncccc32)cc1	4%	-7	-3	3	0	2
N#CCCn1c(=O)n(CCC#N)c2ccccc21	0%	-38*	-8	1	0	-6
COc1ccc(C(=O)c2sc3nc(-c4ccc(F)cc4)ccc3c2N)cc1	7%	-13	-2	17	1	2
Cc1cccc(-n2ncc3c(NCCc4ccc(S(N)(=O)=O)cc4)ncnc32)c1	0%	-48*	-10	0	0	-6
CCCc1cc(=O)[nH]c(SCC(=O)c2[nH]c(C)c(C(=O)OCC)c2C)n1	-2%	10	-4	0	0	31*
SMILES	Epigenetic derep	D1 antag	D1 potentiator	D1 agonist	TRHR ag	TRHR PAM
COc1ccc(NC(=O)N(C2CCCCC2)C(C)c2cccnc2)c(OC)c1 (centres undefined)	0%	-7	-3	3	0	-8
CCN1C(=O)[C@H]2[C@@H](c3ccc(-c4cc(C(C)=O)cs4)cc3)N3CCC[C@@]3(C(=O)OC)[C@H]2C1=O	.	-31*	-9	-1	0	-5
O=C(OCCN1C(=O)c2cccc3c(N4CCOCC4)ccc(c23)C1=O)c1cccc(Cl)c1	20µM*	24	-3	83*	35*	1
O=C(Nc1ccc(S(=O)(=O)N2CCCCC2c2cccnc2)cc1)c1ccc(F)cc1 (centres undefined)	6%	-20	-1	3	0	-3
COc1ccc(O[C@H]2C=C[C@@H](c3ccccc3)O[C@H]2COC(=O)CC/C(C)=N\O[C@@H](C)c2cn([C@H](CO)Cc3ccccc3)nn2)cc1	1%[10.1 µM]	.	.	.	.	.
CCSc1nnc2c(n1)OC(c1sccc1C)N(C(C)=O)c1ccccc1-2 (centres undefined)	0%	3	0	1	-1	1
Cc1ccc(C(=O)O)cc1-c1ccc(/C=C2\SC(=O)N(CC(=O)Nc3ccccc3)C2=O)o1	-1%[10.1 µM]	-14	-12	3	2	1
CS(=O)(=O)N1CCC(C(=O)Nc2cc(Cl)c(Cl)cc2Cl)CC1	.	-34*	1	6	0	-12
O=C(COC(=O)COc1ccc(Cl)cc1Br)NCc1cccs1	-2%	-32*	-9	0	0	12
CC1=C(C(=O)OC2CCCCC2)C(c2ccc(C)o2)C2=C(CC(C)(C)CC2=O)N1 (centres undefined)	-2%	3	-1	0	1	-4
C[C@@H](C(=O)Nc1ccc2ccccc2c1)[C@H]1C[C@]1(C)[C@H](NC(=O)c1cnccn1)c1ccccc1	9%	22	-3	2	0	0
CCOC(=O)CCc1c(C)nc2cc(-c3cc(OC)cc(OC)c3)[nH]n2c1=O	0%	1	0	0	0	1
COc1ccc(Nc2ncnc3onc(C)c23)cc1Cl	0%	-25	4	0	1	22
CCNc1nc(Oc2ccc(C(=O)OC)cc2)nc(N(C)C)n1	1%	-31*	-5	12	-1	4
O=C(Nc1cccc(C(=O)N2CCN(c3ccc(F)cc3)CC2)c1)c1nsc2ccccc12	-1%	-4	-3	0	0	1
COc1ccc(N2CCN(c3oc(/C=C/c4ccc(F)cc4)nc3C#N)CC2)cc1	5%	-12	1	-1	1	2
Cc1cccc2sc(N(CCCN(C)C)C(=O)CN3C(=O)c4ccccc4C3=O)nc12	-2%	-9	-2	33*	1	4
COc1ccc(CN2CCC(CO)(CCOc3ccccc3)CC2)c(OC)c1C	-1%	-31*	-5	66*	2	2
O=C(c1cc([N+](=O)[O-])ccc1N1CCOCC1)N1CCOCC1	-1%	-42*	2	1	0	8
CS(=O)(=O)N(Cc1ccc(Cl)cc1)c1ccc(C(=O)NCCC2=CCCCC2)cc1	8%	5	-1	10	-1	6
